The record followed here is PubChem BioAssay.

A short description of test [1]: yeast 75Q aggregation reduction – 75Q-TubU reporter (AID 1593). To be noted: Yeast 75Q polyglutamine aggregation reporter.
Test [2] is described as follows: blockers of cytochrome c efflux from mitochondria – biochemical, purified mitochondria (AID 1603).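 Further: mouse liver mitochondria challenged with calcium chloride; signal normalized to the plate average as 100%.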 The following applies: stronger effect = lower value.
Test [3] in a line: polyglutamine aggregate formation blockers (AID 1604). To be noted: polyglutamine-induced protein aggregation inhibition assay; stronger effect = higher value; tested at 2.5 µM.
A short description of test [4]: P. berghei load reduction in hepatocytes – cell-based, HepG2, luciferase luminescence, HepG2 viability, primary screen (AID 624349; in the data active means parasite load remaining mostly below about 12%, no sharp cut-off; inactive means mostly above about 10%;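 further: 100% = mean of DMSO negative control wells on the same plate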). The following applies: P. berghei liver stage in HepG2, luciferase luminescence, concentration not given here; parasite load remaining: stronger effect = lower value; viability: measured here: HepG2 viability without parasites.
Test [5] can be described thus: Wnt pathway potentiators raising nuclear beta-catenin – imaging, WNT3A-conditioned medium, mouse C2C12, NPC library, primary screen (AID 1117326; in the data active means nuclear beta-catenin stimulation mostly above about 4.2%, no sharp cut-off; inactive means mostly below about 10%). To be noted: stronger effect = higher value.
Test [6] in a line: stimulators of insulin release from INS-1E, primary screen, cell-based, 5 mM glucose, NPC library (AID 1117329;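 active means compound raises insulin release from rat beta cells at 5 mM glucose, no numeric limit stated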). The following applies: rat INS-1E insulin secretion, at 10 µM, stronger effect = higher value.
Test [7] can be described thus: growth inhibition of GSK3B-pretreated HCT116 cells – cell-based, CellTiter-Glo, 0.2 to 20 µM (AID 1117336;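 active means compounds lowering colon cancer cell viability after pretreatment blocking the GSK3B kinase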). The following applies: HCT116 viability after GSK3B inhibitor, at 20 µM, stronger effect = higher value.
Test [8] is described as follows: inhibition of endothelial tube formation, primary screen, imaging, VEGF stimulated, CD31 staining, tube area, NPC library (AID 1117340;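 active means compound that reduces growth-factor-driven endothelial tube area in a mixed cell culture, no cutoff stated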). The following applies: VEGF-stimulated ADSC/ECFC co-culture, at 10 µM, stronger effect = higher value.
Test [9] in a line: GLP1 release stimulators, primary, NCI-H716, NPC library (AID 1117341;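 active means compound raises GLP1 secretion from the human gut endocrine cells, with no numeric limit stated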). To be noted: NCI-H716 cells, at 10 µM, stronger effect = higher value.
Test [10] can be described thus: HCT116 colon cancer cell growth inhibition, primary screen, CellTiter-Glo luminescence, NPC library (AID 1117342;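 active means compounds that lower survival of HCT116 colon cancer cells in the luminescence readout, no numeric limit stated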). To be noted: at 20 µM (top of the series). A general note: Cellular ATP, detected with luciferase, serves as a proxy for viable cell number.
Test [11] can be described thus: reduced SW480 viability measured with CellTiter-Glo, NPC library, primary (AID 1117343;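 active means compounds that lower viability of the colon cancer cells in the luminescence readout, with no numeric limit stated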). The following applies: CellTiter-Glo luminescence; at 20 µM (top of the series).
A short description of test [12]: NPC library primary testing for decreased DLD-1 cell viability via CellTiter-Glo (AID 1117346;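 active means compounds that lower survival of DLD-1 colon cancer cells in the luminescence readout, no cutoff given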). To be noted: DLD-1 viability, CellTiter-Glo luminescence; at 20 µM (top of the series).
The target of test [13] is 6-phosphogluconate dehydrogenase, decarboxylating (Homo sapiens) (UniProt P52209). Description: inhibition of human phosphogluconate dehydrogenase – biochemical, recombinant enzyme, NADPH absorbance, primary screen (AID 1159550;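 active means at least 20% inhibition of 6-phosphogluconate dehydrogenase activity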). The following applies: recombinant 6PGD, NADPH absorbance 341 nm; at 10 µM; stronger effect = higher value.
Test [14] is described as follows: EMT-state selective cytotoxicity in co-culture – imaging, PC-3E GFP, TEM4-18 mCherry, primary screen (AID 1345086;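 active means compounds killing one labelled cell type while sparing the other, by normalised counts and ratio limits, not self-fluorescent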;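 on all read-outs here: cells exposed to compound for 72 h before imaging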;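 on red/green cell ratio (normalised): normalised mesenchymal count divided by normalised epithelial count so high means epithelial killing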). The following applies: PC-3E GFP / TEM4-18 mCherry co-culture, imaging cell counts, at 1 µM; for red/green cell ratio (normalised): actives lie on both sides.
In test [15] the test system is Aerobactin synthetase IucA (Klebsiella pneumoniae hvKP1). The test is described as follows: IucA enzyme inhibition, primary screen, biochemical, Spectrum library (AID 1346200; call rule not given here;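 further: 100% = wells without compound and 0% = wells lacking enzyme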). The following applies: malachite green pyrophosphate, A620, at 8 µM, stronger effect = lower value.
Test [16] in a line: viability loss with induced miR-34 in A549 – imaging, A549 dox-inducible miR-34, nuclei and caspase counts, primary screen (AID 1347080;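 active means compounds whose cell count with miR-34 switched on is under 0.7 times the count with it off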). The following applies: A549 miR-34 inducible, Hoechst nuclei count, 48 h.
Test [17] can be described thus: MELAS cybrid and Rieske KO viability enhancers – cell-based, MELAS cybrids, Rieske KO mouse fibroblasts, CellTiter-Glo, primary screen (AID 1508586).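 Further: z relative to plate mean and SD of compound and empty wells.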 To be noted: low glucose.
Test [18] addresses NAD(+) hydrolase SARM1 (Homo sapiens) (UniProt Q6SZW1). The test is described as follows: blocking NAD cleavage by SARM1 SAM-TIR – cell lysate, NAD-Glo luminescence (AID 1508614;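 active means compound whose remaining NAD level is above about 45 nM, limit read from the data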). The following applies: SAM-TIR HEK293T lysate NADase, at 1 µM, stronger effect = higher value.
Test [19] has as its target Mitogen-activated protein kinase 7 (Homo sapiens) (UniProt Q13164). Description: Gal4-ERK5 driven luciferase induction – cell-based, HTS, primary screen (AID 1508626;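 active means luciferase signal above three times the same-plate solvent-only control wells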;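 further: luciferase driven by Gal4-ERK5 fusion binding five Gal4 sites before minimal TATA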). The following applies: HeLa Gal4-ERK5 transactivation, 18 h, at 5 µM, stronger effect = higher value.
A short description of test [20]: galactose survival enhancers in mitochondrial complex I cybrids – cell-based, galactose medium, ATP luminescence, primary screen (AID 1645843;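 active means z-score of at least 1.8 in each of two replicates, scored against plate mean and spread of sample wells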;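 further: positive z means more ATP and so rescue of galactose-driven cybrid death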). To be noted: complex I mutant cybrid cells, 72 h, stronger effect = higher value.
[21] abbreviates: measured here: epithelial PC-3E GFP cell survival.
Where [22] appears, read: measured here: mesenchymal TEM4-18 mCherry cell survival.
[23] abbreviates: MELAS cybrid survival, CellTiter-Glo 48 h, stronger effect = higher value.
Where [24] appears, read: Rieske KO mouse fibroblast survival, CellTiter-Glo 72 h.

Values joined by “and” are separate entries in the source; they are usually repeats but may differ in a detail not shown here. Identical values can stand only once. More than one record can exist for a structure, and the calls need not agree. Active and inactive are the calls of the source.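 How the source made its calls, unless noted: active means mean z-score across replicates of 1.96 or higher in either the MELAS or the Rieske mutant cell line; inactive means the rest.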

Chain of NAD(+) hydrolase SARM1 (Homo sapiens) (Q6SZW1 whole entry, looked up, the tested form may be a part): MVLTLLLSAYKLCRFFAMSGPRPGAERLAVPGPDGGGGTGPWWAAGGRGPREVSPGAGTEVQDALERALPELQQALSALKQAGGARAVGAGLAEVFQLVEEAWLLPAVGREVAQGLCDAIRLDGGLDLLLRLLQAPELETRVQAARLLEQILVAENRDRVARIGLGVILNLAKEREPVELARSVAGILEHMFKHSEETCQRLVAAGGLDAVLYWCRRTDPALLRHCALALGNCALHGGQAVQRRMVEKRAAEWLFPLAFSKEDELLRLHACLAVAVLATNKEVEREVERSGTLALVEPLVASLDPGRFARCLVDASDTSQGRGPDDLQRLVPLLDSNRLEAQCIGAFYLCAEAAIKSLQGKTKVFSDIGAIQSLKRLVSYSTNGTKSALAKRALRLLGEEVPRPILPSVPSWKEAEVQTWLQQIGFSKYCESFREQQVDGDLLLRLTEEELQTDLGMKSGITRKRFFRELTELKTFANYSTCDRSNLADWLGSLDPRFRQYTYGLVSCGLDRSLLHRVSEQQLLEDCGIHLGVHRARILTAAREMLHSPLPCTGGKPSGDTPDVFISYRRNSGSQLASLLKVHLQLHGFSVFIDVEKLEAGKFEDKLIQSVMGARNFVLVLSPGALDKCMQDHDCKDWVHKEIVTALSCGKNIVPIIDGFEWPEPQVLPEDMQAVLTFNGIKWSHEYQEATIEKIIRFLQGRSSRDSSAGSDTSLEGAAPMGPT
Chain of Mitogen-activated protein kinase 7 (Homo sapiens) (Q13164 whole entry, looked up, the tested form may be a part): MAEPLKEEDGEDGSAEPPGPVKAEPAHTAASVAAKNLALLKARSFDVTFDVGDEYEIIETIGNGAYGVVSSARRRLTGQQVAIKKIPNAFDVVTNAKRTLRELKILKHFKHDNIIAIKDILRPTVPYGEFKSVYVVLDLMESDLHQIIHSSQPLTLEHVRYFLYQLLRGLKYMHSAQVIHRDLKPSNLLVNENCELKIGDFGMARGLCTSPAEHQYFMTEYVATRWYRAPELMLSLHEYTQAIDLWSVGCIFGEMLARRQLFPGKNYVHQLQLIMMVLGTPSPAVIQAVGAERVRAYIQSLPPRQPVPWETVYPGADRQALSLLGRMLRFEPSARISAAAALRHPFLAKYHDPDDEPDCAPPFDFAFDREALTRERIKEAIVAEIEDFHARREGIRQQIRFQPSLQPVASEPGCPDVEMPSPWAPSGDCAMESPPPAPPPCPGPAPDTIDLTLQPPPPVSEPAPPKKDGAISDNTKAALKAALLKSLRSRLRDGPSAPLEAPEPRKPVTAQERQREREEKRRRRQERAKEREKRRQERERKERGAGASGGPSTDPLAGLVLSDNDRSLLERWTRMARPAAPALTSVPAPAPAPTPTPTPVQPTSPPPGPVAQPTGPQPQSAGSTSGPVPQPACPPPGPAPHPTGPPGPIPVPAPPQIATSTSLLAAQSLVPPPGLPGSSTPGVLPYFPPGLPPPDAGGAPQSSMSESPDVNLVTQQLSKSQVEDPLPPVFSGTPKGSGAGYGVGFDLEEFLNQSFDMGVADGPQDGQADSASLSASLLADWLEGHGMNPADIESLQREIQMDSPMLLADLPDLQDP
Chain of 6-phosphogluconate dehydrogenase, decarboxylating (Homo sapiens) (P52209 whole entry, looked up): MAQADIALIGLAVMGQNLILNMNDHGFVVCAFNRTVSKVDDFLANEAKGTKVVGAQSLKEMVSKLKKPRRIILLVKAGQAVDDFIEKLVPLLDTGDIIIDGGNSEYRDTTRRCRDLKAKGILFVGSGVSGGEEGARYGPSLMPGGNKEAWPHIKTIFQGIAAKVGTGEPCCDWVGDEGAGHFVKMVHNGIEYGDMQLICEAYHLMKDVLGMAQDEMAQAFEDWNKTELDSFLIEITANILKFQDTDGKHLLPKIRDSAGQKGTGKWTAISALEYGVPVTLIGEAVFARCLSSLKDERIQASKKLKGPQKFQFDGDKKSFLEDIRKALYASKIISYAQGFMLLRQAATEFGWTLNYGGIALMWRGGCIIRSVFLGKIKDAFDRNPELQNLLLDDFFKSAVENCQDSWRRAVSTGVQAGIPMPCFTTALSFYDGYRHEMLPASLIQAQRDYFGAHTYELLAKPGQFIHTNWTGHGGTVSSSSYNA

Usually viability stands for a read-out of living cells in per cent, often relative to untreated cells. By inhibition is commonly meant the change of the read-out against control, counted positive when it falls. As for `c1ccc2nc(N3CCNCC3)ccc2c1`, the score in test [1] stood at 1.22. Further, the cytochrome c release ratio in [2] was found to be 0.9. The inhibition of aggregation in [3] turned out to be 63.9%. Also, the parasite load remaining in [4] was 73.5% (inactive) and 55.7% (inactive) and 53.7% (inactive). Besides, the viability in test [4] was 107% and 72.2% and 102%. The nuclear beta-catenin stimulation in [5] (at 10 µM) is 0.1% (inactive); in [5] (stimulation, at 2 µM), -1.9%. Also, in test [6], the insulin secretion stimulation is 4% (inactive). Besides, in test [7], the viability decrease is 41.7% (inactive). For the same molecule, the tube area decrease in test [8] is -4.1% (inactive). Also, the GLP1 secretion stimulation in test [9] is 3.6% (inactive). The inhibition of viability in test [10] is 56.9% (active). Besides, the viability decrease (inhibition) in test [11] is 54.9% (active); in test [12] it was 25% (inactive). Also, the inhibition in test [13] is 9.28% (inactive). For the same molecule, in test [14], the red/green cell ratio (normalised) was 1.18 (inactive). Further, the normalised cell number in test [14] (setting [21]) was 1.13; in [14] (setting [22]), 1.34. For the same molecule, the activity remaining in [15] was 124% (inactive). For the same molecule, the fold change is 0.855 (inactive) and 0.953 (inactive) and 0.849 (inactive) in test [16] (stronger effect = lower value); 1.3 and 0.736 and 5.89 in test [16] (measured here: relative caspase fold change +Dox/-Dox). For the same molecule, the cell count is 9120 and 9090 and 11300 in test [16] (measured here: total cells with miR-34 induction, stronger effect = lower value); 10700 and 9530 and 13400 in test [16] (measured here: total cells without miR-34 induction). Further, the z-score in test [17] (setting [23]) was 0.387 (inactive); in [17] (setting [24]) it was 0.0895; in test [20] it was -0.47 (inactive). Further, the remaining NAD in test [18] is 10 nM (inactive). Also, the luciferase signal in test [19] was 28 AU (inactive).
Regarding `COc1ccc(C(CN(C)C)C2(O)CCCCC2)cc1` (centres undefined), the nuclear beta-catenin stimulation in test [5] (at 10 µM) was 3.1% (inactive); in test [5] (stimulation, at 2 µM) it was 1.4%. Moreover, in [6], the insulin secretion stimulation is 2.1% (inactive). Also, in test [7], the viability decrease was -40% (inactive). Moreover, the tube area decrease in test [8] is 1.5% (inactive). The GLP1 secretion stimulation in test [9] was 4.1% (inactive). Besides, in test [10], the inhibition of viability was -3.77% (inactive). The viability decrease (inhibition) in test [11] is -4% (inactive); in test [12] it was -3.8% (inactive). The inhibition in test [13] is -0.228% (inactive). Also, the red/green cell ratio (normalised) in [14] (counts scaled to control wells, 1 = unselective) is 1.25 (inactive). The normalised cell number in test [14] (setting [21]) was found to be 1.01; in test [14] (setting [22]) it was 1.26. Further, in test [15], the activity remaining was 123% (inactive). In addition, the z-score in [17] (setting [23]) was 2.81 (active) and 0.624 (inactive) and -0.216 (inactive); in test [17] (setting [24]), -2.19 and 0.0731 and -0.394; in test [20] it was -0.07 (inactive) and 0.705 (inactive) and 0.625 (inactive). In addition, the remaining NAD in test [18] was 10 nM (inactive). Besides, in test [19], the luciferase signal is 48 AU (inactive).
For the molecule `CN1C2CCC(C)(C)C1CC(OC(=O)C(O)(c1cccs1)c1cccs1)C2` (centres undefined), the nuclear beta-catenin stimulation in [5] (at 10 µM) is -1.7% (inactive); in test [5] (stimulation, at 2 µM), -0.6%. Moreover, the insulin secretion stimulation in [6] was 5.6% (inactive). The viability decrease in test [7] is 8% (inactive). Further, the tube area decrease in test [8] was 4.7% (inactive). Moreover, in [9], the GLP1 secretion stimulation was -0.7% (inactive). For the same molecule, the inhibition of viability in test [10] is 27.8% (inactive). For the same molecule, the values for the viability decrease (inhibition) in test [11] and in [12] were 37.2% (inactive) and 27.7% (inactive), respectively.
Regarding `CC(NC(C)(C)C)C(=O)c1cccc(Cl)c1` (centres undefined), the nuclear beta-catenin stimulation in test [5] (at 10 µM) is -0.1% (inactive); in test [5] (stimulation, at 2 µM) it was 7.1%. Also, the insulin secretion stimulation in [6] was 0.3% (inactive). Further, in test [7], the viability decrease is -43.9% (inactive). Besides, the tube area decrease in [8] is 9.3% (inactive). The GLP1 secretion stimulation in test [9] is 0.3% (inactive). In addition, in test [10], the inhibition of viability was 9.97% (inactive). In addition, the viability decrease (inhibition) was 30.2% (inactive) in [11] and -10.5% (inactive) in test [12]. Besides, the inhibition in test [13] was -4.52% (inactive). Moreover, the red/green cell ratio (normalised) in [14] is 1.12 (inactive). Besides, the values for the normalised cell number in [14] (setting [21]) and in test [14] (setting [22]) were 1.04 and 1.16, respectively. Moreover, the activity remaining in [15] is 97% (inactive). Moreover, the z-score in test [17] (setting [23]) was -0.0615 (inactive) and 0.02 (inactive) and 0.556 (inactive); in test [17] (setting [24]), -0.319 and -0.308 and 0.695. Further, the remaining NAD in test [18] is 10 nM (inactive). Besides, in [19], the luciferase signal was 52 AU (inactive).
